Assay results from PubChem BioAssay AID504375 (National Center for Advancing Translational Sciences (NCATS), 2011).
Out of some 1,600 compounds screened, about 25 (2%) were called active. Entries that show only a call come without a potency. About 7% were inconclusive and are not listed. Calls follow the shape of the dose curve; as a rule, active = well fitted inhibition curve with a large enough effect; inconclusive = small, poorly fitted or top-dose-only effect, or effect the other way; inactive = no such curve, though single readings can be large or run the other way. This excerpt belongs to a sample that is enriched for actives.
Potency is read from the fitted curve at half-maximal effect.

The molecules below were run against Runt-related transcription factor 1 (Homo sapiens) + Core-binding factor subunit beta (Homo sapiens) (UniProt Q01196+Q13951) (assay: qHTS Assay for Compounds Blocking the Interaction Between CBF-beta and RUNX1 for the Treatment of Acute Myeloid Leukemia: Hit Validation with Orthogonal Assay). Details: CBFbeta-RUNX1 binding orthogonal assay, biochemical; series mostly up to 41 µM.
Chain of Runt-related transcription factor 1 (Homo sapiens) + Core-binding factor subunit beta (Homo sapiens) (Q01196 whole entry, looked up): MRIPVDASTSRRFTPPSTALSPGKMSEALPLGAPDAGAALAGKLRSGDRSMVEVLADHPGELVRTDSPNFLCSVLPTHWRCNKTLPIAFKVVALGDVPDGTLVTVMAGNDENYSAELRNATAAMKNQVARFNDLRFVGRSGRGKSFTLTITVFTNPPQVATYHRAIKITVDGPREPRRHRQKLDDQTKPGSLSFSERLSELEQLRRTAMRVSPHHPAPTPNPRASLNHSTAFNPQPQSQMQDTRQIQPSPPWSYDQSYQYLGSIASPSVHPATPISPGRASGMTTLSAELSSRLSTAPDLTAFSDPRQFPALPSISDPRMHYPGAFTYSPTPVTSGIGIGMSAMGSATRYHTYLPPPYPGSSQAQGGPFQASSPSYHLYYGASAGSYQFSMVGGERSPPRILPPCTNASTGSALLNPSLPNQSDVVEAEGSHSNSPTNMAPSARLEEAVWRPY
Chain of Runt-related transcription factor 1 (Homo sapiens) + Core-binding factor subunit beta (Homo sapiens) (Q13951 whole entry, looked up): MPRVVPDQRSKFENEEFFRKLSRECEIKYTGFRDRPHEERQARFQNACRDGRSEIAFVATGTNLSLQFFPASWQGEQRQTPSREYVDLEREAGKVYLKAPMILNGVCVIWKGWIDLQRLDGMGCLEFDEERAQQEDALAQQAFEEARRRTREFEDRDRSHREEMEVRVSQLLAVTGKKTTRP
Text: NIH Chemical Genomics Center [NCGC]
NIH Molecular Libraries Probe Production centers Network [MLPCN]
Assay Submitter (PI): Paul Liu
Core Binding Factor (CBF) abnormalities are associated with 20-25% of all acute myeloid leukemias (AML), of which 5-10% are further sub classified as acute myelomonocytic leukemia with eosinophilia, also known as M4Eo in the FAB classification scheme. This subtype of leukemia is usually associated with chromosome 16 inversion (p13:q22). Chromosome 16 inversion results in formation of the fusion oncogene CBFB-MYH11, which encodes the fusion protein CBF-beta-SMMHC.
It has been hypothesized that the interference of CBF-beta and RUNX1 binding could have therapeutic implications for patients with CBF mediated leukemias. We developed a CBF-beta and RUNX1 binding assay in AlphaScreenTM format and optimized it for high throughput screening to search for inhibitors. The goal of this project is to screen MLPCN's compound collection (MLSMR) for identifying the inhibitors of the interaction between CBF-beta and RUNX1 proteins as research probes. If these probes work well in the animal models, the ultimate goal of this project is to development a new drug treatment for this disease.
This assay can not be used to assess how apparent inhibitors interfere with protein binding, and whether inhibitors specifically bind to either protein. Disruption of this protein-protein interaction, through any mechanism, is the intended target activity.
The present data set was run to confirm the activity of hits from the primary screen using an orthogonal assay technology for measuring protein-protein interaction disruption.
A TR-FRET (time resolved fluorescence resonance energy transfer) assay was performed using the same assay buffer, protein concentrations and incubation times as described previously in the AlphaScreen assay, except that terbium (Tb+) labeled anti-his-antibody and XL665 linked streptavidin were used to capture the binding signal. The Tb+ labeled anti-his-antibody captures His(6)-CBF and XL665 linked streptavidin binds to biotin-RUNX1. The binding of RUNX1 to CBFbrings Tb+ and XL665 to proximity resulting in a TR-FRET signal. Briefly, in a white 384-well plate, 10 µl/well of mixture of biotin-RUNX1 and His(6)-CBFwere incubated with 10 µl/well buffer (positive control) or 10 µl/well compounds (negative control) for 20 min followed by an addition of 10 µl/well of Tb+ labeled anti-his(6)-antibody and XL665 linked streptavidin. After 90 min of incubation in the dark, the assay plate was measured in the Envision plate reader using TR-FRET detection mode. For the 1536-well plate format, 3 µl/well mixture of biotin-RUNX1 and His(6)-CBF (30 nM per protein) was incubated with 23 nl/well compound (dissolved in 100% DMSO) or the equivalent DMSO concentration (positive control) for 30 min followed by the addition of 1 µl/well of 0.44 ng Tb+ labeled anti-his(6)-antibody and 5 nM streptavodin-XL665. After 90 min of incubation, the assay plate was measured in the Envision plate reader.
The TR-FRET assay for detecting interaction between HIV-I Tat and […] was similarly performed with the recombinant full-length HIV-I Tat CLADE B and HIV-I Tat Biotin conjugated proteins supplied by Diatheva (Fano, Italy). Briefly, the His-CBF and Biotin-RUNX1 complex at a working concentration of 83.3 nM per protein were pre-incubated in assay buffer for 10 minutes on ice. Then HIV-I Tat or unlabeled CBF were added to reach final concentrations (Supplementary Figure 4b) and incubated for 5 minutes. Finally anti-His antibody and streptavidin-XL665 at a final concentration of 2.2 ng and 5 nM, respectively, were added to the plate, which was incubated for 1 hr prior to reading on the PerkinElmer Envision plate reader.
Keywords: MLSMR, MLPCN, NIH Roadmap, qHTS, NCGC, Core binding factor, CBF, CBF-beta, Acute myeloid leukemia
In the case of `CN(C)c1nc(-c2ccccn2)nnc1-c1ccccc1`, the Potency is reported as 22.4 µM (active).
`Cc1cccc(NC(=S)N(CCN(C)C)C(C)c2ccccn2)c1` (centres undefined) was tested, and the Potency was “inactive”.
`Cc1ccc(Cl)cc1NC(=S)NN` was tested, and the Potency was “inactive”.
In the case of `COC(=O)c1ccccc1N=Nc1c(C)noc1C`, the Potency is reported as “inactive”.
For `C/C(=N\Nc1cccc(Cl)c1)C1(C)N(O)C(C)(C)C(c2ccco2)=[N+]1[O-]` (centres undefined), the Potency was “inactive”.
For `COc1ccc(C(=O)CN2CCN(c3cc(C)nc4ccccc34)CC2)cc1`, the Potency was “inactive”.
`COc1ccc2nc(-c3ccc(Cl)cc3)cc(C(=O)O)c2c1` was tested, and the Potency was “inactive”.
With `NC(Cc1ccc(O)c(O)c1)C(=O)O` (centres undefined) the Potency was 0.891 µM (active).
For `CC(C)(O)P(=O)(O)CCc1ccccc1`, the Potency was “inactive”.
`O=C(O)/C=C/c1cn(-c2ccccc2)nc1-c1ccc(-c2ccc([N+](=O)[O-])cc2)o1` was tested, and the Potency was “inactive”.
`CCn1cc(C(c2ccccc2)C(C(C)=O)[N+](=O)[O-])c2ccccc21` (centres undefined) was tested, and the Potency was “inactive”.
`COc1cccc(/C=N/n2nnnc2N)c1` was tested, and the Potency was “inactive”.
For `CCc1nc2ccccc2nc1N1CCN(S(=O)(=O)c2ccc(Cl)cc2)CC1`, the Potency was “inactive”.
In the case of `CC(=O)Oc1ccc(C(=O)Nc2cccc(-c3nnc(-c4ccco4)o3)c2)cc1`, the Potency is reported as “inactive”.
For `CC(C)NC(=O)NNC(=O)Cn1nnc(-c2cccc(Cl)c2Cl)n1`, the Potency was “inactive”.
`Cc1nn(Cc2ccccc2)c(C)c1/C=N/NC(=O)c1ccncc1` was tested, and the Potency was “inactive”.
`Nc1nc(NCc2ccco2)nc(NCCO)c1[N+](=O)[O-]` was tested, and the Potency was “inactive”.
With `CC(=O)N1CCCC1(C(=O)O)c1ccccc1` (centres undefined) the Potency was “inactive”.
In the case of `CC(=O)Oc1cc2c3c(c1)/C(=C1/SC(=S)NC1=O)C(=O)N3C(C)(C)C=C2C`, the Potency is reported as “inactive”.
In the case of `Cc1onc(-c2c(Cl)cccc2Cl)c1C(=O)c1ccc(F)cc1`, the Potency is reported as “inactive”.
`NS(=O)(=O)c1ccc(N/N=C/c2ccc(C(=O)O)cc2)c([N+](=O)[O-])c1` was tested, and the Potency was “inactive”.
`CC(C)c1nc2oc3c(N(C)CCO)ncnc3c2c2c1CCC2` was tested, and the Potency was “inactive”.
For `Fc1ccc(C(CCNCc2cccs2)c2ccco2)cc1` (centres undefined), the Potency was “inactive”.
For `CN(C)S(=O)(=O)c1ccc(Cl)c(NC(=O)CN2CCN(Cc3ccc4c(c3)OCO4)CC2)c1`, the Potency was “inactive”.
`COc1ccccc1/C=C/C=NC1C(=O)N(c2ccccc2)[N+](C)=C1C` (centres undefined) was tested, and the Potency was “inactive”.
`Cn1nc(-c2ccccc2)cc1NS(=O)(=O)c1ccccc1` was tested, and the Potency was “inactive”.
In the case of `CCCSc1nnc(NC(=O)Nc2ccc(C)cc2)s1`, the Potency is reported as “inactive”.
With `CC(C)(C)c1ccc(C(=O)Nc2ccc(S(N)(=O)=O)cc2)cc1` the Potency was “inactive”.
For `CN1c2ccccc2C(=O)/C(=C\Nc2ccc(F)cc2)S1(=O)=O`, the Potency was “inactive”.
With `Cc1nc([N+](=O)[O-])cn1C(C)C` the Potency was “inactive”.
For `Clc1ccc(C2=Nn3c(Cn4nnc5ccccc54)nnc3SC2)cc1`, the Potency was “inactive”.
With `O=C(CSc1nc2ccccc2n1Cc1ccccc1Cl)N/N=C/c1ccccc1C(=O)O` the Potency was “inactive”.
In the case of `C/C(Cc1ccccc1)=N\NC(=O)CNC(=O)c1ccc(Cl)cc1Cl`, the Potency is reported as “inactive”.
For `Cc1nn(-c2ccccc2)nc1C(=O)NNC(=O)c1cccc2ccccc12`, the Potency was “inactive”.
For `COc1cccc(/C=N/NC(=O)c2cnccn2)c1OC`, the Potency was “inactive”.
For `CC(=O)COc1nc2c(c(-c3ccco3)c1C#N)CCc1ccccc1-2`, the Potency was “inactive”.
For `Cc1ccc2c(c1C)NC(C(=O)O)C1CC=CC21` (centres undefined), the Potency was 7.08 µM (active).
`COc1ccccc1/C=C/C=N/n1c(-c2ccccn2)n[nH]c1=S` was tested, and the Potency was “inactive”.
`O=[N+]([O-])c1cccnc1Oc1ccc(F)cc1` was tested, and the Potency was “inactive”.
`CC(C)Nc1cc(C(C)(C)C)nc2c(-c3ccccc3)cnn12` was tested, and the Potency was “inactive”.
For `O=[N+]([O-])c1cc(Cl)cc(/C=N/NC(=S)Nc2ccc(S(=O)(=O)N3CCOCC3)cc2)c1O`, the Potency was “inactive”.
In the case of `Cc1cc(NC(=O)CN2CCOCC2)n(-c2ccccc2)n1`, the Potency is reported as “inactive”.
`COC(=O)c1scc(C)c1NC(=O)/C=C/C(=O)O` was tested, and the Potency was “inactive”.
For `O=C(O)C1=CC(=C(c2ccc(O)c(C(=O)O)c2)c2ccc(O)c(C(=O)O)c2)C=CC1=O`, the Potency was 7.94 µM (active).
`CCCCCc1ccc(S(=O)(=O)Nc2cc(C)ccn2)cc1` was tested, and the Potency was “inactive”.
In the case of `Cc1onc(-c2ccccc2)c1C(=O)NNC(=S)NC(=O)c1ccc2c(c1)OCO2`, the Potency is reported as “inactive”.
`Oc1cccc(O)c1O` was tested, and the Potency was 0.888 µM (active).
In the case of `COc1cccc2c1NC(C(=O)O)C1CC=CC21` (centres undefined), the Potency is reported as 7.94 µM (active).
`O=C(O)C1Nc2c(O)cccc2C2C=CCC12` (centres undefined) was tested, and the Potency was 3.55 µM (active).
For `C/C(=N\NC(=O)Cn1nc(C)cc1C)c1ccc([N+](=O)[O-])cc1`, the Potency was “inactive”.
In the case of `Cc1ccc(NC(=S)Nc2ccccn2)cc1C`, the Potency is reported as “inactive”.
In the case of `O=C(Oc1c(-c2ccccc2)c(=O)n2c3c(cccc13)CC2)c1ccccc1`, the Potency is reported as “inactive”.
With `CCCCCNc1nc2sc3c(c2c(=O)n1-c1cccc(Cl)c1)CCN(C)C3` the Potency was “inactive”.
In the case of `CN(C)c1cc(-c2ccc(Cl)cc2Cl)oc(=O)c1Cl`, the Potency is reported as “inactive”.
With `Nc1ccc(Oc2ccccc2F)nc1` the Potency was “inactive”.
For `Cn1c(SCC(=O)NC(=O)Nc2ccccc2)nnc1-c1ccncc1`, the Potency was “inactive”.
`CN(C)c1cccc(N(C)C)c1CNC(=O)C(C)(C)C` was tested, and the Potency was “inactive”.
In the case of `CCCCC(=O)Nc1ccc(NC(=S)NC(=O)c2ccco2)cc1OC`, the Potency is reported as “inactive”.
`CCOC(=O)COc1nc2c(c(-c3ccco3)c1C#N)CCc1ccccc1-2` was tested, and the Potency was “inactive”.
